Reference: PubChem BioAssay (NCATS)
Values joined by “and” are separate entries in the source; they are usually repeats but may differ in a detail not shown here. Equal values may be shown once. Results filed as inconclusive are left out. Active and inactive are the calls of the source. Calls follow the shape of the dose curve; as a rule, active = well fitted activation curve with a large enough effect; inconclusive = small, poorly fitted or top-dose-only effect; inactive = no such curve, though single readings can be large or run the other way.

target: Cellular tumor antigen p53 (Homo sapiens) (UniProt P04637); assay: Primary qHTS for small molecule compounds that upregulate eGFP-tagged delta133p53alpha (in N-terminal) cells. (AID 2060322); details: NCI-H358 eGFP-delta133p53alpha fluorescence, 24 h; activation: active compounds read high; also: nearly all actives have a fitted effect of over 75% in size;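 as to activation: cells pre-induced with doxycycline then dosed without doxycycline; series mostly up to about 56 µM; 0% = DMSO vehicle and 100% = reference activator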
Summary of the method: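 NCI-H358 cells pre-induced 24 h with 10 ng/ml doxycycline for eGFP-delta133p53alpha, plated dox-free and exposed 24 h at 37C to titrated compounds. Fixed, Hoechst-stained; gated GFP peak intensity by laser scanning cytometry, normalized to DMSO (0%) and 57.5 uM 5-azacytidine (100%).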
Potency is read from the fitted curve at half-maximal effect.

Cellular tumor antigen p53 (Homo sapiens), sequence (P04637 whole entry, looked up): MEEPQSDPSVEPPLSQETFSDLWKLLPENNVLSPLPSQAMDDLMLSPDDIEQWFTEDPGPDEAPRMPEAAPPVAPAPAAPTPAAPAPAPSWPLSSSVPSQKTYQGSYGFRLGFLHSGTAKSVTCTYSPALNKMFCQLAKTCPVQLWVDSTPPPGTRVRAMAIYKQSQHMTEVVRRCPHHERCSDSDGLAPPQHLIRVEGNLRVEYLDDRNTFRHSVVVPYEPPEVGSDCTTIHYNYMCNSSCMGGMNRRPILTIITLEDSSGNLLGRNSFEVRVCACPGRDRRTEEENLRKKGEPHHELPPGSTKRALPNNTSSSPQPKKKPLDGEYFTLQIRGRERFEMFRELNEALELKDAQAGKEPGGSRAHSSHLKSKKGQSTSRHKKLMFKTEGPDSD

Structure (SMILES) | activation | Potency
CC(Cc1ccccc1)NCCn1cnc2c1c(=O)n(C)c(=O)n2C (stereo not drawn) | 9.6% (inactive) | 
CC(Cc1ccc2c(c1)OCO2)NO (stereo not drawn) | -3.95% (inactive) | 
N#C[C@H](O[C@@H]1O[C@H](CO[C@@H]2O[C@H](CO)[C@H](O)[C@H](O)[C@H]2O)[C@H](O)[C@H](O)[C@H]1O)c1ccccc1 | 6.64% (inactive) | 
C[C@@H]1O[C@@H](O[C@@H]2C=C3CC[C@@H]4[C@@H](CC[C@]5(C)[C@H](c6ccc(=O)oc6)CC[C@@]45O)[C@@]3(C)CC2)[C@H](O)[C@H](O)[C@H]1O | -11.3% (inactive) | 
Nc1ccccc1C(=O)OCC(O)CO (stereo not drawn) | -5.02% (inactive) | 
OCCCBr | -36.8% (inactive) | 
[N-]=[N+]=CC(=O)OC[C@H](N)C(=O)O | 5.02% (inactive) | 
Oc1ccc(Cl)cc1Cc1ccccc1 |  | 45.5 µM (active) and 24.6 µM (active)
